In ChEMBL document CHEMBL1961873, “Compounds: GSK PKIS; Assays: Nanosyn kinase panel” (2012) one finds inhibition data, which are given here for seven compounds.

In experiment [1] the target is Serine/threonine-protein kinase MARK2 (Homo sapiens) (UniProt Q7KZI7). Particulars: at 1 µM.
Experiment [2] deals with PAS domain-containing serine/threonine-protein kinase (Homo sapiens) (UniProt Q96RG2). Particulars: at 0.1 µM.
Experiment [3] has the same target. Particulars: at 1 µM.
Experiment [4] has as its target Phosphorylase b kinase gamma catalytic chain, skeletal muscle/heart isoform (Homo sapiens) (UniProt Q16816). Particulars: at 0.1 µM.
For experiment [5] the target is unchanged. Particulars: at 1 µM.
The target of experiment [6] is T1, Phosphorylase b kinase gamma catalytic chain, liver/testis isoform (Homo sapiens) (UniProt P15735).
T1 sequence (whole entry): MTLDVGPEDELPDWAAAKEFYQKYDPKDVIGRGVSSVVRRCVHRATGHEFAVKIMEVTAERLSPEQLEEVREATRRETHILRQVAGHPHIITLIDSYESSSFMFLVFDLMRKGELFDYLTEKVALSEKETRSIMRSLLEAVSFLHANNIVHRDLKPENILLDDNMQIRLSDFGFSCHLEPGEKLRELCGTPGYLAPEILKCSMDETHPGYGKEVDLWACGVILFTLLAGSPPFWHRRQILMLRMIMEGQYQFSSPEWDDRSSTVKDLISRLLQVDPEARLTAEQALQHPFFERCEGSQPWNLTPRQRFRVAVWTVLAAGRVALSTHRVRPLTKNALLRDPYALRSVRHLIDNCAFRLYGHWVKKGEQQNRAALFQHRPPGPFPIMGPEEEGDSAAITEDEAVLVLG
Particulars: at 0.1 µM.

In experiment [7] the target is T1, Phosphorylase b kinase gamma catalytic chain, liver/testis isoform (Homo sapiens). Particulars: at 1 µM.
The target in experiment [8] is Serine/threonine-protein kinase pim-1 (Homo sapiens) (UniProt P11309). Particulars: at 0.1 µM.
For experiment [9] the target is unchanged. Particulars: at 1 µM.
Experiment [10] has as its target Serine/threonine-protein kinase pim-2 (Homo sapiens) (UniProt Q9P1W9). Particulars: at 0.1 µM.
Experiment [11] shares this target. Particulars: at 1 µM.
Experiment [12] concerns the target Serine/threonine-protein kinase pim-3 (Homo sapiens) (UniProt Q86V86). Particulars: at 0.1 µM.
Experiment [13] has the same target. Particulars: at 1 µM.
For experiment [14], the target named is T2, MAP kinase-activated protein kinase 5 (Homo sapiens) (UniProt Q8IW41).
T2 sequence (whole entry): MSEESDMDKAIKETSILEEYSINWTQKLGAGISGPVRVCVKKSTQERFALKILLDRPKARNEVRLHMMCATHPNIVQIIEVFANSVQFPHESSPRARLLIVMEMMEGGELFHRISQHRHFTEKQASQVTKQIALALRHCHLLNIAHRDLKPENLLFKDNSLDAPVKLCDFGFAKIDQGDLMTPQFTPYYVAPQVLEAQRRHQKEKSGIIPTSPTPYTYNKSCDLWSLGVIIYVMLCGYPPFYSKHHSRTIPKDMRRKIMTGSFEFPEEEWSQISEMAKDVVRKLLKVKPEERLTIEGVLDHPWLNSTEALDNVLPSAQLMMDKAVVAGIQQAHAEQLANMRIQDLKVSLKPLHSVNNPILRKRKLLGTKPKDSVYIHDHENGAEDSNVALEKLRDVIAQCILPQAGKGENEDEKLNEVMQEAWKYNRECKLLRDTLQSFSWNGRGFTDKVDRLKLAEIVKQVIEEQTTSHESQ
Particulars: at 0.1 µM.

For experiment [15], the target named is T2, MAP kinase-activated protein kinase 5 (Homo sapiens). Particulars: at 1 µM.
In experiment [16] the target is Serine/threonine-protein kinase SIK1 (Homo sapiens) (UniProt P57059). Particulars: at 0.1 µM.
Experiment [17] has the same target. Particulars: at 1 µM.
For experiment [18], the target named is Serine/threonine-protein kinase SIK2 (Homo sapiens) (UniProt Q9H0K1). Particulars: at 0.1 µM.
Experiment [19] shares this target. Particulars: at 1 µM.
The target of experiment [20] is T3, Serine/threonine-protein kinase TBK1 (Homo sapiens) (UniProt Q9UHD2).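 Note: values are the mean TBK1 inhibition, taken from the GSK PKIS screening data.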
T3 sequence (whole entry): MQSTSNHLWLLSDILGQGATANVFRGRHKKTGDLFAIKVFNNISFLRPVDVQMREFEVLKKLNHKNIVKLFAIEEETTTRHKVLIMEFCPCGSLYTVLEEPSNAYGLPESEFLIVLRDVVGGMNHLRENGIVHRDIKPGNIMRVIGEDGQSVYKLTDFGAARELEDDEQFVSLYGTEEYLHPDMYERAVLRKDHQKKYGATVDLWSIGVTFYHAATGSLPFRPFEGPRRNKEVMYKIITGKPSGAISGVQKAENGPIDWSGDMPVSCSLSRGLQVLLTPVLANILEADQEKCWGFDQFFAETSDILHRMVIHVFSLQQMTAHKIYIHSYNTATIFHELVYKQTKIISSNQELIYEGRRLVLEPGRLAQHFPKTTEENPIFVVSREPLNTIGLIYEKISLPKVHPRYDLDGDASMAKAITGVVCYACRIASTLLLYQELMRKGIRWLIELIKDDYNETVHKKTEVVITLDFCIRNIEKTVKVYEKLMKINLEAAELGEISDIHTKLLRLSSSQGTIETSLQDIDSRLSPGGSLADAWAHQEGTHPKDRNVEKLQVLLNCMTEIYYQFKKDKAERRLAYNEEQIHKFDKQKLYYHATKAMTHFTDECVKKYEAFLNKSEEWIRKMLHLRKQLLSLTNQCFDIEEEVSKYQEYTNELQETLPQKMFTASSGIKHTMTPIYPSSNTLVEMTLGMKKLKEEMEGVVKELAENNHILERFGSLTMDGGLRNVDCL
Particulars: at 0.1 µM.

Chain of PAS domain-containing serine/threonine-protein kinase (Homo sapiens) (Q96RG2 whole entry, the tested form may be a part): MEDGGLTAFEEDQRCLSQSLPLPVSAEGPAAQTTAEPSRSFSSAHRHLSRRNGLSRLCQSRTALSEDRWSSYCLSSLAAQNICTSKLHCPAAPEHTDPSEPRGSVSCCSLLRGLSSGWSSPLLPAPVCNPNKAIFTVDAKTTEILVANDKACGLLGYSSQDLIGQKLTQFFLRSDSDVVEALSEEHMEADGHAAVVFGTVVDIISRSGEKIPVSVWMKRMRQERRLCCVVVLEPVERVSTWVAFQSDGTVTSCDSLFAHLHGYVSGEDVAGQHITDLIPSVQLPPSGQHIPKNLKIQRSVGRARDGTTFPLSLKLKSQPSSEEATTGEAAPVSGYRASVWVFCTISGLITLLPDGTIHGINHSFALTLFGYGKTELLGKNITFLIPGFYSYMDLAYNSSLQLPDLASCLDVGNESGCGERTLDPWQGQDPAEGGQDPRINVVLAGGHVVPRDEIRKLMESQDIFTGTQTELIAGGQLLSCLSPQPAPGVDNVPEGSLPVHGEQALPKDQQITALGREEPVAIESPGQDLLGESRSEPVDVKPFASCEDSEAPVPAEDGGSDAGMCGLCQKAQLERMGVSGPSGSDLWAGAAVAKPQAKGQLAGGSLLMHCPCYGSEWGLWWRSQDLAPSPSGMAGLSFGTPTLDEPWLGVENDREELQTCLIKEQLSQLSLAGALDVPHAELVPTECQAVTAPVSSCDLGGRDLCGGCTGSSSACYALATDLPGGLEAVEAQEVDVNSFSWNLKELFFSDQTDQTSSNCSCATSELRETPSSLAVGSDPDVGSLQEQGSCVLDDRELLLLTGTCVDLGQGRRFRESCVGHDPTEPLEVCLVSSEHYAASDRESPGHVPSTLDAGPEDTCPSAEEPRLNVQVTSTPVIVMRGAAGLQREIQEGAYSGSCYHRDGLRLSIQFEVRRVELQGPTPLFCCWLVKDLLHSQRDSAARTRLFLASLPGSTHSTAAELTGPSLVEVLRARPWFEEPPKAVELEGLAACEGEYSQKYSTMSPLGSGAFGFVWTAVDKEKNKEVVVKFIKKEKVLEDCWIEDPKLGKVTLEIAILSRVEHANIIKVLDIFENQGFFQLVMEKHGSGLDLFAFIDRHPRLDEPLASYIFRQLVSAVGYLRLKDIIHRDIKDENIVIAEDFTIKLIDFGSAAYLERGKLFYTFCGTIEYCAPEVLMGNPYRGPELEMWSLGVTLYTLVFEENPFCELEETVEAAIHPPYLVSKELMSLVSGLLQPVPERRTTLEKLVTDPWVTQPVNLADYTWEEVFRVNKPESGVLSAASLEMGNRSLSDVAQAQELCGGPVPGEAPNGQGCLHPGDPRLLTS
Chain of Serine/threonine-protein kinase pim-2 (Homo sapiens) (Q9P1W9 whole entry, looked up): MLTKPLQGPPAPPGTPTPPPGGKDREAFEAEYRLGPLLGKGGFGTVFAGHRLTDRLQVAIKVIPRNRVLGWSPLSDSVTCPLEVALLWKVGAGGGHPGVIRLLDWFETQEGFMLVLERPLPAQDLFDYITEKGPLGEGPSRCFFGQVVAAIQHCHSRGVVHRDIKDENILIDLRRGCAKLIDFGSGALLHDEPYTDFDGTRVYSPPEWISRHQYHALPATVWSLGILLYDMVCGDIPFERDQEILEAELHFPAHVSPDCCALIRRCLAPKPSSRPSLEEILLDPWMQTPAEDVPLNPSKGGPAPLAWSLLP
Chain of Serine/threonine-protein kinase MARK2 (Homo sapiens) (Q7KZI7 whole entry, the tested form may be a part): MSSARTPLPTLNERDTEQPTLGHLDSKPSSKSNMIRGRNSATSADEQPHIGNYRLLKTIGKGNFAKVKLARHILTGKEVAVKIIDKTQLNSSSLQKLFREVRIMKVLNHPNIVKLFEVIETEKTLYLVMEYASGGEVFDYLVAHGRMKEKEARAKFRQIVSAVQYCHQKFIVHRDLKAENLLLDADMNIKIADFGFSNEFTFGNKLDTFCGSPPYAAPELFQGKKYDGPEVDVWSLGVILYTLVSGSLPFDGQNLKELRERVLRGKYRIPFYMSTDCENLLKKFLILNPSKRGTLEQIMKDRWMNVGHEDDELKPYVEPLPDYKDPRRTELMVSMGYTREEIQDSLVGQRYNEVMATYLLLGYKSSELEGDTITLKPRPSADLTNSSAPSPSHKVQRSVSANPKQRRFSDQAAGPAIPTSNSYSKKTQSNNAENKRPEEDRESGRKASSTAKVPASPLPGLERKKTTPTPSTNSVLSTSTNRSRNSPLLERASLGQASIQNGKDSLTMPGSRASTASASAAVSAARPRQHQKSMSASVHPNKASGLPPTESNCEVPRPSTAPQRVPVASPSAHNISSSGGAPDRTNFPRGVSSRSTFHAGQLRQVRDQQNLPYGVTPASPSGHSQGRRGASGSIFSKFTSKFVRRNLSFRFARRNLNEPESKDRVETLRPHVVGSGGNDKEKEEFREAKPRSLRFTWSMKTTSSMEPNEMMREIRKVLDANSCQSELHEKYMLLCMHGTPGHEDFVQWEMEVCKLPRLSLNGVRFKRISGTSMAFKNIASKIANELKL
Chain of Serine/threonine-protein kinase pim-1 (Homo sapiens) (P11309 whole entry, looked up): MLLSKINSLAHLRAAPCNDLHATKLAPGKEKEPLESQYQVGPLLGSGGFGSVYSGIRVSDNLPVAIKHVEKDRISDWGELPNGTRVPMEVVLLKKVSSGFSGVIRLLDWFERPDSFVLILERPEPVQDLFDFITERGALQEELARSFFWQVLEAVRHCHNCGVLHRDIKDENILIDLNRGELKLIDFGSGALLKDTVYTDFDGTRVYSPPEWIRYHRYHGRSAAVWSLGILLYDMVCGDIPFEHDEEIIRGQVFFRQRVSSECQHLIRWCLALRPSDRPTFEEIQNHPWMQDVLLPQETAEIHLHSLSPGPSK
Chain of Serine/threonine-protein kinase SIK1 (Homo sapiens) (P57059 whole entry): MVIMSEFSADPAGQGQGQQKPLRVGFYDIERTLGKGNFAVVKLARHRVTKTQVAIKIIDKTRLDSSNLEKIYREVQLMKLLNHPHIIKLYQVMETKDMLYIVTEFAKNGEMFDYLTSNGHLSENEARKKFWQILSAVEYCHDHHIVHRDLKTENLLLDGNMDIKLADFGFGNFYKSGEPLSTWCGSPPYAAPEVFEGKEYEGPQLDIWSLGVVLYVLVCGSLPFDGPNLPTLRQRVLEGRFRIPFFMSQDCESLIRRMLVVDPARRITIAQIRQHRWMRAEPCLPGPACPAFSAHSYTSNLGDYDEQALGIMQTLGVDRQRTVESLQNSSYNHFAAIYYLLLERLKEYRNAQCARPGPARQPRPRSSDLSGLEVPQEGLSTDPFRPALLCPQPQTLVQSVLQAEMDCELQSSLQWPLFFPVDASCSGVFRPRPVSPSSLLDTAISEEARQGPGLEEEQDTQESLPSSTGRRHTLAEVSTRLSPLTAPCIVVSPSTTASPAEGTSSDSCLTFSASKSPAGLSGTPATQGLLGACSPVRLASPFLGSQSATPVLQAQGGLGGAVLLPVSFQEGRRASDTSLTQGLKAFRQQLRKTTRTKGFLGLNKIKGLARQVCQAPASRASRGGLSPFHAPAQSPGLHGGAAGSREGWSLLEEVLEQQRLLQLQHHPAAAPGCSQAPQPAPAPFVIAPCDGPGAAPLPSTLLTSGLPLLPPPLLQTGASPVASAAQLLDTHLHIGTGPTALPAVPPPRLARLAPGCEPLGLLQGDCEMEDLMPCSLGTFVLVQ
Chain of Phosphorylase b kinase gamma catalytic chain, skeletal muscle/heart isoform (Homo sapiens) (Q16816 whole entry, looked up, canonical isoform): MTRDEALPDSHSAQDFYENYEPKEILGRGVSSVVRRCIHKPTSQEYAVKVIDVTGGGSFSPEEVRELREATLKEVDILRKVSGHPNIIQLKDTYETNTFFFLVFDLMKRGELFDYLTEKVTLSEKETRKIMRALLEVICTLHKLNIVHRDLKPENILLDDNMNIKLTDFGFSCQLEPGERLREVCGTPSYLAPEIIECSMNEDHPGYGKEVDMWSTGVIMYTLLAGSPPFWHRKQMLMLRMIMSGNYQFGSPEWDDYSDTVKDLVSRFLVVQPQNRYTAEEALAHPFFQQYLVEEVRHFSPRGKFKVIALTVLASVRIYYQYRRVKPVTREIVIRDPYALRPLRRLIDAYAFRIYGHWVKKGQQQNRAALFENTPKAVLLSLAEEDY
Chain of Serine/threonine-protein kinase SIK2 (Homo sapiens) (Q9H0K1 whole entry, looked up): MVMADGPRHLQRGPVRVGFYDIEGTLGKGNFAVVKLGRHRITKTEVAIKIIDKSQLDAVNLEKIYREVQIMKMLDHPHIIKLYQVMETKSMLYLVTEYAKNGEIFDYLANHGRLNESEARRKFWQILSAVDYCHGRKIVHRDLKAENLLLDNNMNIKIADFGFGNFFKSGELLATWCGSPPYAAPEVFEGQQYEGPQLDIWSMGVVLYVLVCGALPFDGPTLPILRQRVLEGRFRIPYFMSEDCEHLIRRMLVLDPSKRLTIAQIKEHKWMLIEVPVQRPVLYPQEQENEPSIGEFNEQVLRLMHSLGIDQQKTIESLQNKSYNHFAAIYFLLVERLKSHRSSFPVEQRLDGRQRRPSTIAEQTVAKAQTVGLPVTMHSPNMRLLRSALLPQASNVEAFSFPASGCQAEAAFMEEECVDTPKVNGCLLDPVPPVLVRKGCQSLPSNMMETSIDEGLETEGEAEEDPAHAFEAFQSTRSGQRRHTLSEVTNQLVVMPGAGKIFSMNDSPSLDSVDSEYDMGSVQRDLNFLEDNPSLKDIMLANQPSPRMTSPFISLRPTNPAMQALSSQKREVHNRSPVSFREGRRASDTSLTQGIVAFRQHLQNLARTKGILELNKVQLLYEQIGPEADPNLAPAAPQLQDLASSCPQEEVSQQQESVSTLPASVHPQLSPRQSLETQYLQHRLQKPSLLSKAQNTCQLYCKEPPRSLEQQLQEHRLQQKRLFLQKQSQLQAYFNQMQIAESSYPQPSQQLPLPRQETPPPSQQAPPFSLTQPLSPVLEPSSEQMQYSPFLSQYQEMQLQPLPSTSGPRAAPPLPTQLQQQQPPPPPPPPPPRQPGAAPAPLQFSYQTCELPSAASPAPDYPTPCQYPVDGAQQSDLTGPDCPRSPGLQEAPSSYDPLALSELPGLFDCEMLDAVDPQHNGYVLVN

Regarding `COc1cc2ncnc(Nc3ccc(C)c(O)c3)c2cc1OC`, the inhibition in [1] was 0.64%; in experiment [2], -0.16%; in [3], 0.97%; in experiment [4] it was 6.64%; in [5] it was 23.5%; in experiment [6], 5.48%. For the same compound, the inhibition is 7.74% in [7]; 1.41% in [8]; 1.44% in experiment [9]; 1.6% in experiment [10]; 2.78% in [11]; 2.48% in [12]. The inhibition in experiment [13] came out at 4.22%; in [14], 3.96%; in experiment [15], 2.36%; in experiment [16], 5.14%; in [17] it was 33.2%; in experiment [18], 7.06%. For the same compound, the figures for the inhibition in experiment [19] and in experiment [20] were 18.9% and 1.88%, respectively.

Consider `O=C(Nc1ccc(Oc2ccc3[nH]c(NC(=O)c4ccco4)nc3c2)cc1)Nc1cc(C(F)(F)F)ccc1F`, for which the inhibition in [1] was determined as 0.83%; in experiment [2] it was 0.28%; in [3], 0.06%; in experiment [4] it was 0.41%; in experiment [5], 8.29%; in experiment [6] it was 0.46%. Besides, the inhibition in [7] was -0.56%; in experiment [8], 0.14%; in [9], 1.19%; in experiment [10], -3.36%; in experiment [11], -3.75%; in experiment [12] it was 0.09%. The inhibition is 0.78% in experiment [13]; -0.29% in experiment [14]; -0.75% in experiment [15]; 4.18% in [16]; 4.41% in experiment [17]; -4.88% in [18]. Besides, the inhibition in experiment [19] came to 0.5%; in [20], 0.65%.

Turning to `ON=C1CCc2cc(-c3nc(C4CCNCC4)[nH]c3-c3ccncc3)ccc21`, the inhibition in experiment [1] is 2.57%; in [2], 0.03%; in experiment [3], -0.46%; in [4], 0%; in experiment [5] it was 1.5%; in experiment [6], 0.29%. The inhibition in experiment [7] is -2.23%; in experiment [8], 1%; in [9], 0.9%; in experiment [10] it was 0.25%; in experiment [11], 2.02%; in experiment [12] it was -0.74%. For the same compound, the inhibition in experiment [13] was -1.33%; in [14], -0.32%; in experiment [15], -1.28%; in [16], -0.24%; in experiment [17], 0.92%; in experiment [18] it was -6.05%. Further, the inhibition was 3.25% in [19] and 0.4% in [20].

On to `FC(F)(F)c1ccc(-c2nn3ncccc3c2-c2ccnc(Nc3ccc4c(c3)OCCO4)n2)cc1`, for which the inhibition in [1] is 4.45%; in experiment [2], 6.37%; in experiment [3] it was 10.9%; in [4], 7.07%; in [5], 8.64%; in experiment [6] it was 0.59%. Also, the inhibition in experiment [7] was 6.97%; in experiment [8], 0.47%; in experiment [9], 1.86%; in experiment [10] it was 6.45%; in experiment [11], 5.12%; in experiment [12], 6.66%. Besides, the inhibition in experiment [13] is 10.2%; in experiment [14] it was 2.37%; in experiment [15], 5.39%; in experiment [16] it was -4.38%; in [17], 0.84%; in experiment [18], -0.15%. The inhibition is 0.08% in [19] and 5.62% in experiment [20].

For the compound `NC(=O)c1cccc(Nc2nccc(Nc3cccc(F)c3)n2)c1`, the inhibition in experiment [1] is 3.47%; in experiment [2] it was 1.27%; in experiment [3], 0.17%; in experiment [4] it was -0.51%; in [5] it was 3.35%; in experiment [6], 1.29%. The inhibition was 0.54% in experiment [7]; -0.04% in experiment [8]; -0.4% in experiment [9]; -0.05% in [10]; 0.31% in experiment [11]; 0.13% in experiment [12]. For the same compound, the inhibition was 2% in experiment [13]; 0.33% in experiment [14]; -0.56% in [15]; 9.14% in experiment [16]; 37% in experiment [17]; 7.47% in experiment [18]. The inhibition in experiment [19] is 25.1%; in [20], 1.55%.

Turning to `Cc1ccc2c(-c3ccnc(Nc4cccc(C(F)(F)F)c4)n3)c(-c3ccccc3)nn2n1`, the inhibition in experiment [1] was 4.11%; in [2], -0.16%; in experiment [3] it was -0.17%; in [4] it was 2.62%; in experiment [5], 7.08%; in [6] it was 4.1%. In addition, the inhibition was 4.82% in experiment [7]; 1.05% in experiment [8]; 1.72% in experiment [9]; -0.26% in experiment [10]; -0.7% in experiment [11]; 0.5% in experiment [12]. For the same compound, the inhibition worked out at 1.85% in [13]; 1.8% in [14]; 1.94% in experiment [15]; 6.3% in experiment [16]; 15.8% in [17]; 1.03% in [18]. Besides, the inhibition was 9.81% in [19] and 3.23% in experiment [20].

For the compound `Cc1cc(-c2ccccn2)cc(C)c1/C=C/c1cncc(-c2nn[nH]n2)c1`, the inhibition in experiment [1] was 4.96%; in experiment [2], -0.97%; in experiment [3] it was -1.06%; in [4] it was 3.51%; in [5], 7%; in experiment [6], 1.5%. The inhibition is 5.59% in experiment [7]; 1.73% in experiment [8]; 2.55% in experiment [9]; 0.01% in experiment [10]; -0.15% in [11]; 1.13% in experiment [12]. Also, the inhibition is 3.53% in [13]; 1.22% in [14]; 1.42% in [15]; 18.9% in [16]; 74.7% in [17]; 5.34% in experiment [18]. The inhibition in experiment [19] was determined as 21.5%; in experiment [20] it was 3.59%.

The inhibition is the drop in the measured response relative to a control, in per cent.
